Several values for one entry are separate records, joined by “and”; a condition that tells them apart may be missing. Equal entries are not always repeated. Results filed as inconclusive are left out. A number with no mark means an inactive call. The call rests on the fitted dose curve; in most records, active means well fitted activation curve with a large enough effect; inconclusive means small, poorly fitted or top-dose-only effect; inactive means no such curve, though single readings can be large or run the other way.
molecular target: Cellular tumor antigen p53 (Homo sapiens) (UniProt P04637); assay: Primary qHTS for small molecule compounds that upregulate eGFP-tagged delta133p53alpha (in N-terminal) cells. (AID 2060322); conditions: NCI-H358 eGFP-delta133p53alpha fluorescence, 24 h; activation: hits give high values;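 further: cells pre-induced with doxycycline then dosed without doxycycline; series mostly up to about 56 µM; 0% = DMSO vehicle and 100% = reference activator; nearly all actives have a fitted effect of over 75% in size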
In short: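 NCI-H358 cells pre-induced 24 h with 10 ng/ml doxycycline for eGFP-delta133p53alpha, plated dox-free and exposed 24 h at 37C to titrated compounds. Fixed, Hoechst-stained; gated GFP peak intensity by laser scanning cytometry, normalized to DMSO (0%) and 57.5 uM 5-azacytidine (100%).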

Cellular tumor antigen p53 (Homo sapiens), sequence (P04637 whole entry, looked up): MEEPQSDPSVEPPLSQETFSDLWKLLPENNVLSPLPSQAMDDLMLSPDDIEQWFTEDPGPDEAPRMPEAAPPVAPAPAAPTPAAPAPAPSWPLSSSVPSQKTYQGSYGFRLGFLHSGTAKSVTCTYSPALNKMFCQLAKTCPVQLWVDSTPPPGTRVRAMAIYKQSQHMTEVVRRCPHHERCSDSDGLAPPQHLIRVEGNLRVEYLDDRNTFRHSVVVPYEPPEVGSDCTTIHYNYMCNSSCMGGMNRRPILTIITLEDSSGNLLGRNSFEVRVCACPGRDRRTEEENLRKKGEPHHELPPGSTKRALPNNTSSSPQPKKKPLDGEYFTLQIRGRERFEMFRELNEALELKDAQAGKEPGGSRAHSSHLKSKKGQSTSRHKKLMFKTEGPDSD

O=C(O)c1cc(=O)c2ccccc2o1 was tested. Which activation did it give?
Its activation is 2.51%.

With C=CCN1C[C@H](C(=O)N(CCCN(C)C)C(=O)NCC)C[C@@H]2c3cccc4[nH]cc(c34)C[C@H]21 as the compound, how does the activation read?
Its activation is -8.37%.

How did the activation turn out when CC(C=CC1=C(C)CCCC1(C)C)=CC=CC(C)=CC(=O)O was run?
The activation was 15.8% and -23.6%.

How did the activation turn out when NS(=O)(=O)c1cc(C(=O)NN2C[C@H]3[C@H]4CCC(C4)[C@H]3C2)ccc1Cl was run?
Its activation is 0%.

How did the activation turn out when CN1CCCN(C(=O)c2cccc(-c3ccc(C=C4C(=O)Nc5ccc(Cl)cc54)o3)c2)CC1 was run?
Its activation is 19.8%.

How did the activation turn out when CCOC(=O)NNc1nncc2ccccc12 was run?
The activation was 20.1%.

N[C@@H](CSSC[C@H](N)C(=O)O)C(=O)O was tested. Which activation did it give?
The activation was 24.3%.

With CC(C)=CCCC(C)=CCCC(C)=CCCC(C)=CCCC(C)=CCCC(C)=CCCC(C)=CCCC(C)=CCCC(C)=CCO as the compound, how does the activation read?
The activation was 8.65%.

How did the activation turn out when CCOC(=O)Oc1ccc(CCNC(=O)[C@H](CCSC)NC(C)=O)cc1OC(=O)OCC was run?
The activation was 16.4%.

For COc1c(N2C[C@@H]3CCCN[C@@H]3C2)c(F)cc2c(=O)c(C(=O)O)cn(C3CC3)c12, which activation is on record?
The activation was 4.18%.

Which activation does the source give for CC(=O)Nc1ncc([N+](=O)[O-])s1 here?
The activation was -1.69%.

For CCOC(=O)[C@H](CCc1ccccc1)N[C@@H](C)C(=O)N1[C@@H](C(=O)O)C[C@H]2CCC[C@@H]21, which activation is on record?
Its activation is 0.313%.

Which activation does the source give for CCCCCCCCCCCCCCC[C@H](O)[C@@H](N)CO here?
Its activation is 18.4%.

How did the activation turn out when Cc1c(C(=O)NCCO)[n+](=O)c2ccccc2n1[O-] was run?
The activation was -11.7%.

FC(F)(F)C(Cl)Br (stereo not given) was tested. Which activation did it give?
Its activation is 8.37%.

CC(=Cc1ccccc1)C=C1SC(=S)N(CC(=O)O)C1=O was tested. Which activation did it give?
The activation was -1.94%.

With NC1CCC(Nc2nc(Nc3ccc(C(=O)N4CCCCC4)cc3)c3ncn(-c4cccc(F)c4)c3n2)CC1 (stereo not given) as the compound, how does the activation read?
Its activation is -1.24%.

For N[C@@H](Cc1cc(I)c(O)c(I)c1)C(=O)O, which activation is on record?
Its activation is 4.18%.

With Cc1ccc(O)c([C@H](CCN(C(C)C)C(C)C)c2ccccc2)c1 as the compound, how does the activation read?
The activation was 10.7%.

Which activation does the source give for CC(=O)NC(=O)c1ccccc1O here?
Its activation is 1.69%.

For NC[C@H]1O[C@H](O[C@H]2[C@@H](O)[C@@H](O[C@H]3O[C@H](CO)[C@@H](O)[C@H](N)[C@@H]3O)[C@H](N)C[C@@H]2N)[C@H](N)C[C@H]1O, which activation is on record?
The activation was 25.5%.

Which activation does the source give for CS(=O)(=O)c1ccc([C@@H](O)[C@@H](CO)NC(=O)C(Cl)Cl)cc1 here?
Its activation is 15.3% and 17.8%.

OCCCc1ccccc1 was tested. Which activation did it give?
Its activation is -6.21%.

For CN(C)C(=N)N=C(N)N, which activation is on record?
The activation was 2.2%.

How did the activation turn out when O=C1OC(CN2CCOCC2)CN1/N=C/c1ccc([N+](=O)[O-])o1 (stereo not given) was run?
Its activation is 5.02%.

With OC1(c2ccc(Cl)cc2)CCNCC1 as the compound, how does the activation read?
The activation was -8.47%.

For NC(=O)CC[C@@H]1NC(=O)[C@H](Cc2ccccc2)NC(=O)[C@H](Cc2ccc(O)cc2)NC(=O)CCSSC[C@@H](C(=O)N2CCC[C@H]2C(=O)N[C@@H](CCCN=C(N)N)C(=O)NCC(N)=O)NC(=O)[C@H](CC(N)=O)NC1=O, which activation is on record?
The activation was -3.35%.

For COc1ccc(S(=O)(=O)N2c3ccc(Cl)cc3[C@@](O)(c3ccccc3Cl)[C@H]2C(=O)N2CCC[C@@H]2C(N)=O)cc1OC, which activation is on record?
Its activation is -10.9%.

COc1ccc(CCC(C)=O)cc1 was tested. Which activation did it give?
The activation was -5.86%.

With CCCc1ncc(C(=O)O)s1 as the compound, how does the activation read?
The activation was -8.37%.

O=C1OC(c2ccc(O)cc2)(c2ccc(O)cc2)c2ccccc21 was tested. Which activation did it give?
Its activation is 10.7%.

For CCCCCN(CCCOC)C(=O)C(CCC(=O)O)NC(=O)c1ccc(Cl)c(Cl)c1 (stereo not given), which activation is on record?
Its activation is -18.6%.

With C[C@]12CCC(=O)C=C1[C@@H]1CC1[C@H]1[C@H]3[C@@H]4C[C@H]4[C@@]4(CCC(=O)O4)[C@@]3(C)CC[C@H]12 (stereo not given in full) as the compound, how does the activation read?
The activation was 8.34%.

For CCOc1ccc(Cc2cc([C@@H]3O[C@H](CO)[C@@H](O)[C@H](O)[C@@H]3O)ccc2Cl)cc1, which activation is on record?
Its activation is -1.71%.

For Cc1cc(=O)n(-c2ccccc2)n1C, which activation is on record?
The activation was -16.7%.

CC(=O)Nc1ccc(S(=O)(=O)Nc2ccc([N+](=O)[O-])cc2)cc1 was tested. Which activation did it give?
Its activation is -10.7%.

For O=C(OOC(=O)c1ccccc1)c1ccccc1, which activation is on record?
The activation was -15.1%.

CCCCOc1ccc(C(=O)CCN2CCCCC2)cc1 was tested. Which activation did it give?
The activation was 10.9%.

With CN(C)c1ccc(C(=O)NCCCCCC(=O)NO)cc1 as the compound, how does the activation read?
Its activation is 10.1%.

How did the activation turn out when CC(=O)Nc1ccc(CC(=O)O)cc1 was run?
The activation was 6.21%.
